AC50 and outcome data for four compounds are collected here from PubChem BioAssay (EPA / NIEHS).

Test [1] in a line: TOX21_p53_BLA_p2_viability: Viability Assessment in the Tox21 HCT-116 p53 Agonism Beta-lactamase Assay, Phase 2 (AID 2283591).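 Note: actives lower the ATP signal meaning cytotoxicity.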 In short, it runs like this:
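HCT116 p53-bla cells, 4000/well, dosed after 5 h plating (217-fold dilution of DMSO stocks) and incubated 16 h at 37C. Viability taken as cellular ATP by CellTiter-Glo luminescence after 30 min RT; signal loss marks cytotoxicity.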

In test [2] the target is Cellular tumor antigen p53 (Homo sapiens) (UniProt P04637). The experiment in a line: TOX21_p53_BLA_p2_ratio: Tox21 HCT-116 p53 Agonism Beta-lactamase Assay, Ratio, Phase 2 (AID 2283592). Summed up: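 An inducible beta-lactamase reporter in HCT116 cells signals p53 pathway activation. After 16 h chemical exposure at 37C, cells load CCF4-AM substrate for 2 h at room temperature; activity is the cleaved/uncleaved emission ratio relative to DMSO.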

The nature of test [3]: TOX21_p53_BLA_p3_viability: Viability Assessment in the Tox21 HCT-116 p53 Agonism Beta-lactamase Assay, Phase 3 (AID 2283593).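 Note: cells exposed to compound for 16 h before reading.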 Summed up: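 HCT116 cells, 4000/well, dosed 5 h after plating by pin transfer (217-fold dilution from DMSO stock) and incubated 16 h at 37C, 5% CO2. Viability read as ATP luminescence with CellTiter-Glo after 30 min at room temperature.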
In test [4] the target is Cellular tumor antigen p53 (Homo sapiens) (UniProt P04637). The experiment in a line: TOX21_p53_BLA_p3_ratio: Tox21 HCT-116 p53 Agonism Beta-lactamase Assay, Ratio, Phase 3 (AID 2283596). In short, it runs like this: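 HCT116 p53-bla cells (4000/well) given compound in DMSO (217-fold dilution) after 5 h, incubated 16 h at 37C. CCF4-AM substrate 2 h at room temperature; 460/530 nm emission ratio, gain fitted against DMSO.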

A short description of test [5]: TOX21_p53_BLA_p4_viability: Viability Assessment in the Tox21 HCT-116 p53 Agonism Beta-lactamase Assay, Phase 4 (AID 2283597).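 Note: hits lower the luminescence signal meaning cytotoxicity.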 In short, it runs like this: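 Compound exposure of HCT116 cells lasts 16 h at 37C, 5% CO2, with DMSO stocks diluted 217-fold. Cellular ATP is then quantified by CellTiter-Glo luminescence after 30 min at room temperature.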
The target of test [6] is Cellular tumor antigen p53 (Homo sapiens) (UniProt P04637). The experiment in a line: TOX21_p53_BLA_p5_ratio: Tox21 HCT-116 p53 Agonism Beta-lactamase Assay, Ratio, Phase 5 (AID 2283599). Summed up:
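HCT-116 p53-bla cells (4000/well) plated 5 h, dosed with compound (217-fold DMSO dilution) for 16 h at 37 C; CCF4-AM substrate 2 h at room temperature. Activity is the 460/530 nm emission ratio (405 nm excitation), fitted in gain-of-signal direction versus DMSO.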

Test [7] in a line: TOX21_p53_BLA_p5_viability: Viability Assessment in the Tox21 HCT-116 p53 Agonism Beta-lactamase Assay, Phase 5 (AID 2283600). Summed up:
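Counter-readout for cytotoxicity: ATP-dependent luminescence from CellTiter-Glo, read in the beta-lactamase wells after 30 min at RT, following a 16 h compound exposure at 37C.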

For test [8], the target named is Cellular tumor antigen p53 (Homo sapiens) (UniProt P04637). The experiment in a line: TOX21_p53_BLA_p4_ratio: Tox21 HCT-116 p53 Agonism Beta-lactamase Assay, Ratio, Phase 4 (AID 2283601). In short, it runs like this:
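HCT-116 p53 beta-lactamase reporter cells (4000/well) preincubated 5 h, then compound (217-fold dilution of DMSO stock) for 16 h at 37C. CCF4-AM substrate added 2 h at room temperature; 460/530 nm emission ratio fitted upward versus DMSO.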

Test [9] is described as follows: CCTE_Deisenroth_AIME_96WELL_CTox_Active: Cytotoxicity Assessment (CTOX) in CCTE's 96-well Estrogen Receptor Transactivation Assay with AIME metabolic competence (metabolism positive), Deisenroth Lab (AID 2284028). In short, it runs like this: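 Chemicals (0.002–200 uM) were first incubated 2 h with alginate-immobilized phenobarbital/beta-naphthoflavone-induced male rat liver S9; conditioned medium then went onto VM7Luc4E2 cells for 24 h, with viability read by protease-substrate fluorescence, fitted bidirectionally.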

The nature of test [10]: CCTE_Shafer_MEA_dev_firing_rate_mean: CCTE's Neural Network Formation Assay for Mean Firing Rate, Shafer Lab (AID 2284031; active = hit-call score of the fitted dose curve at least 0.9, where 1 is the maximum; inactive = score below 0.9). Summed up:
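Primary rat cortical neurons on 48-well MEA plates, exposed from plating day 0 with dosing renewed on DIV 5 and 9. Mean well firing rate over active electrodes, recorded days 5, 7, 9, 12, summarised as trapezoidal AUC.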

Test [11] in a line: CCTE_Shafer_MEA_dev_per_burst_spike_percent: CCTE's Neural Network Formation Assay for Percent of Spikes in a Burst, Shafer Lab (AID 2284032; active = hit-call score of the fitted dose curve at least 0.9, where 1 is the maximum; inactive = score below 0.9). Summed up:
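Rat primary cortical neurons on 16-electrode MEA wells, dosed from plating day 0 for 12 days with renewal on DIV 5 and 9; spikes-in-bursts percentage averaged over bursting electrodes, collapsed as AUC across days 5, 7, 9, 12; loss direction versus DMSO.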

A short description of test [12]: CCTE_Shafer_MEA_dev_active_electrodes_number: CCTE's Neural Network Formation Assay for Number of Active Electrodes, Shafer Lab (AID 2284040). Summed up: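 Primary rat cortical neurons on 16-electrode MEA wells, exposed from day 0 through day 12 with compound renewed at DIV 5 and 9 feeds. Active electrodes (mean firing ≥5 spikes/min) counted at DIV 5, 7, 9, 12; trapezoidal AUC across days, loss-of-signal versus DMSO.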

A short description of test [13]: CCTE_Shafer_MEA_dev_burst_rate: CCTE's Neural Network Formation Assay for Burst Rate, Shafer Lab (AID 2284042; active = hit-call score of the fitted dose curve at least 0.9, where 1 is the maximum; inactive = score below 0.9). Summed up: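 Primary rat cortical neurons on PEI-coated 48-well MEA plates (laminin added with cells at plating) (16 electrodes/well), exposed from plating to day 12, dosing renewed at DIV 5 and 9. Burst rate averaged over active electrodes, recorded DIV 5, 7, 9, 12, summarized as AUC; loss versus DMSO.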

Test [14] in a line: CCTE_Shafer_MEA_dev_per_burst_interspike_interval: CCTE's Neural Network Formation Assay for Burst Interspike Interval, Shafer Lab (AID 2284044; active = hit-call score of the fitted dose curve at least 0.9, where 1 is the maximum; inactive = score below 0.9;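 note: mean spike spacing inside bursts as AUC over recordings on days 5 7 9 12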). In short, it runs like this: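 Developmental network-formation MEA in primary rat cortical cultures with exposure spanning days 0–12. Within-burst ISI is averaged per well and integrated across recording days by area under the curve, with DMSO as negative control baseline.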

Test [15] is described as follows: CCTE_Shafer_MEA_dev_burst_duration_mean: CCTE's Neural Network Formation Assay for Mean Burst Duration, Shafer Lab (AID 2284045; active = hit-call score of the fitted dose curve at least 0.9, where 1 is the maximum; inactive = score below 0.9). Summed up: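 Primary rat cortical neurons on 48-well 16-electrode MEA plates, exposed from day 0 with renewal at DIV 5 and 9; spontaneous activity recorded on days 5, 7, 9, 12. Well-mean burst duration across bursting electrodes, collapsed as trapezoidal AUC; DMSO baseline.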

Test [16] in a line: CCTE_Shafer_MEA_dev_interburst_interval_mean: CCTE's Neural Network Formation Assay for Mean Interburst Interval, Shafer Lab (AID 2284046; active = hit-call score of the fitted dose curve at least 0.9, where 1 is the maximum; inactive = score below 0.9;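 note: well-mean interburst interval of bursting electrodes as AUC over four recording days; curve fitted for decrease in interburst interval relative to DMSO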). In short, it runs like this:
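Recordings on days 5, 7, 9 and 12 give well-mean interburst interval across actively bursting electrodes, summarized as area under the curve. Cultures: rat cortical neurons, continuous exposure from day 0, compound renewed at feeds; decrease analyzed versus DMSO.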

A short description of test [17]: CCTE_Shafer_MEA_dev_inter_network_spike_interval_mean: CCTE's Neural Network Formation Assay for Mean Inter-network Spike Interval, Shafer Lab (AID 2284047; active = hit-call score of the fitted dose curve at least 0.9, where 1 is the maximum; inactive = score below 0.9). Summed up:
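Primary rat cortical neurons on 16-electrode MEA wells, exposed from plating day 0 through DIV 12, compound renewed at DIV 5 and 9 media changes. Mean interval between network-spike peaks recorded DIV 5, 7, 9, 12; collapsed as trapezoidal AUC, fitted downward versus DMSO.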

Test [18] is described as follows: CCTE_Shafer_MEA_dev_network_spike_number: CCTE's Neural Network Formation Assay for Number of Network Spikes, Shafer Lab (AID 2284048; active = hit-call score of the fitted dose curve at least 0.9, where 1 is the maximum; inactive = score below 0.9;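 note: synchronized bursts across electrodes counted on days 5 7 9 12 and integrated as AUC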). Summed up:
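Primary rat cortical neurons on PEI/laminin 48-well MEA plates, dosed from plating day 0 for 12 days, renewed at DIV 5 and 9. Network spike counts recorded DIV 5, 7, 9, 12, collapsed as trapezoidal AUC; DMSO baseline.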

The nature of test [19]: CCTE_Shafer_MEA_dev_spike_duration_mean: CCTE's Neural Network Formation Assay for Mean Spike Duration, Shafer Lab (AID 2284051; active = hit-call score of the fitted dose curve at least 0.9, where 1 is the maximum; inactive = score below 0.9;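 note: mean network spike duration pooled as area under curve over DIV 5 to 12 recordings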). In short, it runs like this: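 Primary rat cortical neurons on 16-electrode MEA wells (PEI-coated, laminin in plating drop), exposed from plating through DIV 12 with compound renewed at DIV 5 and 9. Mean network-spike duration recorded DIV 5, 7, 9, 12; trapezoidal AUC across days, DMSO baseline.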

Test [20] is described as follows: CCTE_Shafer_MEA_dev_network_spike_duration_std: CCTE's Neural Network Formation Assay for Standard Deviation of Network Spike Duration, Shafer Lab (AID 2284052; active = hit-call score of the fitted dose curve at least 0.9, where 1 is the maximum; inactive = score below 0.9;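 note: area under curve of spike duration SD across recording days 5 to 12; hits are decreases in network spike duration SD versus DMSO vehicle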). In short, it runs like this: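 Primary rat cortical neurons on PEI-coated 16-electrode MEA wells, exposed from plating day 0 through day 12 with compound renewed at DIV 5 and 9. Network spike duration SD recorded on days 5, 7, 9, 12, collapsed as trapezoidal AUC; loss-of-signal fit versus DMSO.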

Test [21] in a line: CCTE_Shafer_MEA_dev_per_network_spike_spike_number_mean: CCTE's Neural Network Formation Assay for Mean Number of Spikes in a Network Spike, Shafer Lab (AID 2284053; active = hit-call score of the fitted dose curve at least 0.9, where 1 is the maximum; inactive = score below 0.9). In short, it runs like this: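 Primary rat cortical neurons on 48-well, 16-electrode MEA plates were exposed from plating to DIV 12, with dosing renewed on DIV 5 and 9. Spikes per network spike (0.05 s peak window) were recorded on DIV 5, 7, 9 and 12 and collapsed as trapezoidal AUC versus DMSO.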

A short description of test [22]: CCTE_Shafer_MEA_dev_per_network_spike_spike_percent: CCTE's Neural Network Formation Assay for Percent of Spikes in a Network Spike, Shafer Lab (AID 2284054; active = hit-call score of the fitted dose curve at least 0.9, where 1 is the maximum; inactive = score below 0.9). Summed up: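 Rat primary cortical neurons were grown on 48-well MEA plates (16 electrodes/well), exposed from plating day 0 through day 12, with treatment renewed on DIV 5 and 9. Percent of spikes within 0.05 s network-spike peaks was measured, summarised as AUC across days 5, 7, 9, 12.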

The nature of test [23]: CCTE_Shafer_MEA_dev_LDH: CCTE's Lactate Dehydrogenase Assay for Cytotoxicity in the Neural Network Formation Assay, Shafer Lab (AID 2284068).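 Note: exposure for twelve days from plating with re-dosing on DIV 5 and 9.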 Summed up:
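Primary rat cortical neurons were plated on PEI/laminin MEA plates and exposed from day 0 for twelve days, with compound renewed at DIV 5 and 9. Cytotoxicity was determined by spectrophotometric LDH assay relative to DMSO.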

Test [24] is described as follows: CCTE_Shafer_MEA_dev_mutual_information_norm: CCTE's Neural Network Formation Assay for Mutual Information Normalization, Shafer Lab (AID 2284091; active = hit-call score of the fitted dose curve at least 0.9, where 1 is the maximum; inactive = score below 0.9). Summed up: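 Primary rat cortical neurons on PEI-coated 48-well MEA plates, 1.5 x 10^5 cells/well, exposed from day 0 through day 12 with re-dosing at DIV 5 and 9. Mutual information between electrodes recorded days 5, 7, 9, 12; trapezoidal AUC, loss-of-signal fit versus DMSO.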

A short description of test [25]: CCTE_Shafer_MEA_dev_correlation_coefficient_mean: CCTE's Neural Network Formation Assay for Mean Correlation Coefficient, Shafer Lab (AID 2284093; active = hit-call score of the fitted dose curve at least 0.9, where 1 is the maximum; inactive = score below 0.9). In short, it runs like this: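 Spontaneous activity recorded on days 5, 7, 9 and 12 post-plating; pairwise spike correlations are averaged across active electrodes and collapsed to an area-under-curve. Rat cortical cultures are dosed from plating through 12 days, with compound renewed at media changes.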

Results filed as inconclusive are left out. Active and inactive are the calls of the source. Rule for the calls, unless noted: active = hit-call score of the fitted dose curve at least 0.9, where 1 is the maximum; inconclusive = response in the unintended direction; inactive = score below 0.9.

Cellular tumor antigen p53 (Homo sapiens), sequence (P04637 whole entry, looked up): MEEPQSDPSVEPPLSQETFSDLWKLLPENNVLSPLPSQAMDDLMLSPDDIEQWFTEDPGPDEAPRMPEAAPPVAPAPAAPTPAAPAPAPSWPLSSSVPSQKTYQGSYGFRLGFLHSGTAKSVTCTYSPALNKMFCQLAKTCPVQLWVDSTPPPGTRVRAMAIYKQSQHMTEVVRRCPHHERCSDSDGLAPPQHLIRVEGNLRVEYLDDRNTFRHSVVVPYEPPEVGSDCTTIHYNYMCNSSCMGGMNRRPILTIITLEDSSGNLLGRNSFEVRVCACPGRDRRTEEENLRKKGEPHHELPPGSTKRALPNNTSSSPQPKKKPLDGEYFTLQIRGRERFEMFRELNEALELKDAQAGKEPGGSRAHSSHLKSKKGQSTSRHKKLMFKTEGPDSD

As a reminder, the AC50 is the concentration giving half of the maximal activity seen. Consider `CC(O)C(=O)[O][Hg][c]1ccccc1` (centres undefined), for which the AC50 was 2.69 µM (active) in [1]; 9.88 µM (active) in [2]; 0.648 µM (active) in test [3]; 2.21 µM (active) in test [4]; 3.87 µM (active) in test [5]; 2.92 µM (active) in test [6]. For the same compound, the AC50 in test [7] was 1.59 µM (active); in [8], 5.92 µM (active).

In the case of `c1ccc2c(c1)cc1ccc3cccc4ccc2c1c34`, the compound was called inactive in test [1], in test [3], in test [5], in [7], in [9] and in test [10]. Also, the compound was classed as inactive in test [11], in [12], in test [13], in test [14], in test [15] and in [16]. In addition, the outcome in test [17], in test [18], in [19], in test [20], in [21] and in test [22] was inactive. The result in test [23], in [24] and in [25] was inactive. In addition, the AC50 in [2] is 2.05 µM (active); in test [4], 4.14 µM (active); in test [6], 1.56 µM (active); in [8], 2.39 µM (active).

Turning to `O=C(O)/C=C\C(=O)O`, the call in [1], in [2], in test [3], in [4], in test [5] and in test [6] was inactive. Also, the outcome in [7] and in [8] was inactive.

Take `O=C(O)C(Cl)Br` (centres undefined): the outcome in test [1], in test [2], in [3], in test [4], in [5] and in test [6] was inactive. Besides, the compound was classed as inactive in [7] and in test [8].
